# According to PubChem BioAssay AID1571 (National Center for Advancing Translational Sciences (NCATS), 2009):
# Records with an inconclusive call do not appear. A call without a number means that no potency is given here. Values without a mark were called inactive. Active and inactive are the calls of the source. The call rests on the fitted dose curve; in most records, active means well fitted curve in the direction sought with a large enough effect; inconclusive means small, poorly fitted or top-dose-only effect, or effect the other way; inactive means flat fitted curve, though single readings scatter.
# Test: Total Fluorescence Confirmation Counterscreen for Inhibitors of the Interaction of Thyroid Hormone Receptor and Steroid Receptor Coregulator 2, Fluorescein Fluoroprobe
# Settings: TRbeta/SRC2-fluorescein mix, total fluorescence interference; series mostly up to 92.2 µM
# Excerpt: NIH Molecular Libraries Probe Production Network [MLPCN] NIH Chemical Genomics Center [NCGC] MLPCN Grant: DK058080 Assay Provider: R. Kip Guy, St. Jude Children's Research Hospital NCGC Assay Overview: Thyroid receptor (TR) regulates many homeostatic processes including basal metabolism, cardiovascular function, body weight, and lipid trafficking. TR modulators are potential therapeutics for obesity and hyperlipidemias but current thyroid analogs have undesirable side effects, particularly cardiac stimulation. To identify inhibitors that specifically prevent the interaction of TR with the steroid receptor coregulator 2 (SRC2), a fluorescence polarization assay was screened (Arnold et al., 2006). This assay detects interaction of the ligand-binding domain of human TRbeta with a fluorescein labeled SRC2 peptide, corresponding to a 20 amino acid region of the nuclear receptor interaction domain. Total fluorescence (555 nm excitation and 632 nm emission) was measured to identify potential fluorescent and light absorbing compounds. Such compounds may be artifacts that interfere with the fluorescence polarization assay. This assay is a confirmation assay for AID 1479. Arnold, L. A.; Estebanez-Perpina, E.; Togashi, M.; Shelat, A.; Ocasio, C. A.; McReynolds, A. C.; Nguyen, P.; Baxter, J. D.; Fletterick, R. J.; Webb, P.; Guy, R. K. A high-throughput screening method to identify small molecule inhibitors of thyroid hormone receptor coactivator binding. Sci STKE 2006, p 13.
# NCGC Assay Protocol Summary: For screening, 5 uL/well 0.6 uM TRbeta and 20 nM SRC2 Fluorescein in protein buffer (20mM Tris hydrochloride, 100mM NaCl, 10% glycerol, 1mM EDTA, 0.01% NP-40, 1mM DTT, 1uM T3 and 5% DMSO) was dispensed into black solid 1536-well plates (Grenier) using a solenoid-based dispenser. Following transfer of 23 nL compound or DMSO vehicle by a pin tool, the plates were centrifuged 15 s at 1000 RPM and incubated 5 hr at ambient temperature. The plates were read by an Envision (Perkin Elmer) to detect fluorescence polarization of SRC2 Fluorescein (480 nm excitation and 535 nm emission). Data were normalized to unbound (all components except TRbeta) and bound SRC2 Fluorescein controls. Total fluorescence (TF) was calculated as follows: TF = S + 2P where S and P are fluorescence readings in the parallel and perpendicular channels, respectively. In this assay, we provide % activity data for each concentration as well as potencies for the active compounds.
SMILES,Potency,"total fluorescence change, positive = fluorescent"
COn1c2c(c3c4nonc4ccc31)CCCC2,inactive,
CC1=NN(c2ccc(F)cc2)C(=O)C1C(c1cccc(O)c1)c1c(C)[nH]n(-c2ccc(F)cc2)c1=O (stereo not given),inactive,
Cc1c(C#N)c(O)n(CCO)c(=O)c1N=Nc1ccc2c(c1)COC2=O,inactive,
COc1ccc(C(=O)/C=C/Nc2ccc(S(=O)(=O)Nc3ncccn3)cc2)cc1,,8.87% [at 0.0112 µM]
C/C(=C\C(=O)c1ccccc1)Nc1ccc(O)cc1,,10.3% [at 11.6 µM]
O=C(O)C1C2C=CC(O2)C1C(=O)Nc1ccc(S(=O)(=O)N2CCc3ccccc32)cc1 (stereo not given),,3.65% [at 11.6 µM]
COc1cc(C(c2c(C)[nH][nH]c2=O)c2c(C)[nH][nH]c2=O)ccc1OC(=O)c1cccc(C)c1,inactive,
Nc1cc(-c2ccncc2)c[nH]c1=O,inactive,
Cn1cc[nH]c1=S,inactive,
CCOc1cc(C(c2c(C)[nH][nH]c2=O)c2c(C)[nH][nH]c2=O)ccc1OS(=O)(=O)c1ccc(C)cc1,inactive,
CC1(C)C(N(O)C(=O)Nc2ccc(Cl)cc2)N(c2ccc(Cl)cc2)C(=O)N1CC(=O)NN (stereo not given),,17.6% [at 11.6 µM]
Cc1ccc2c(CC(=O)Nc3c(C(=O)c4ccc(F)cc4)oc4ccccc34)coc2c1C,inactive,
O=c1[nH]c(Nc2ccccc2)cc2ccccc12,35.5 µM [fluorescent] (active),
CC1(C)CC(=O)C(N=Nc2cccc(S(=O)(=O)N3CCOCC3)c2)=C(O)C1,inactive,
COc1ccccc1Nc1cc2ccccc2c(=O)[nH]1,44.7 µM [fluorescent] (active),
Cc1cc2ccccc2n1CCNC(=O)C(C)Oc1ccccc1 (stereo not given),inactive,
C=CCSc1nnc2n(-c3ccccc3OC)c(=O)c3c4c(sc3n12)CCC4,inactive,
Cc1cc(C)cc(OCC(=O)NCCc2nc3ccccc3[nH]2)c1,inactive,
COc1cc(C(c2c(C)[nH][nH]c2=O)c2c(C)[nH][nH]c2=O)ccc1OC(=O)c1ccccc1OC,inactive,
Cc1[nH][nH]c(=O)c1C(c1ccc(-c2ccccc2C(=O)O)o1)c1c(C)[nH][nH]c1=O,inactive,

SMILES,Potency,"total fluorescence change, positive = fluorescent"
Nc1cc(-c2ccccc2)c[nH]c1=O,39.8 µM [fluorescent] (active),
Cn1c(CCN2CCCCC2)nc2cc(NS(=O)(=O)c3ccc(Cl)cc3)ccc21,,13% [at 0.0112 µM]
Cn1c(-c2ccc(=O)[nH]c2)nc2ccccc21,inactive,
Cc1ccc(-c2nc(S(=O)(=O)c3ccc(F)cc3)c(SCC(=O)NCC3CCCO3)o2)cc1 (stereo not given),inactive,
CN1CCc2ccc3c4c2[C@]1(C)Cc1cccc(c1-4)OCO3,100 µM [fluorescent] (active),
CCCc1nc2c(=O)n(C)c(=O)nc-2n(C)n1,inactive,
COc1cc(NCCCC(C)N)c2ncccc2c1 (stereo not given),,-9.55% [at 11.6 µM]
O=C1CNC(=S)N1c1nc(-c2ccccc2)cs1,,7.24% [at 0.0112 µM]
N#Cc1c(NC(=O)c2ccccc2Cl)n(Cc2ccccc2)c2nc3ccccc3nc12,inactive,
Cn1c(=O)[nH]c2nnc(-c3ccc(Cl)c(Cl)c3)nc2c1=O,inactive,
O=C(Nc1nc2ccc(Cl)cc2s1)c1ccc(N2CCCCC2)c([N+](=O)[O-])c1,inactive,
CC1=NN(Cc2ccccc2)C(=O)C1,inactive,
O=C(NNc1cc(N2CCOCC2)nc(N2CCOCC2)n1)c1ccc(Cl)c(Cl)c1,inactive,
CCOC(=O)c1cnc2nc(NCc3ccc(OC)c(OC)c3)[nH]n2c1=O,inactive,
Nc1cnccc1C(=O)O,inactive,
Cc1cccc(Cn2c(C(=O)OC(C)C)cc3c2ccn3C)c1,,8.18% [at 5.76 µM]
C=CCNC(=O)/C(C#N)=C\c1cc(Cl)c(OCC)c(OC)c1,inactive,
COc1ccc2c(c1)-c1nc(/N=C/c3c(O)ccc4ccccc34)sc1CC2,,29.6% [at 5.76 µM]
COc1ccc(CN2C(=O)Cc3c2nc(N)c2c(N)nc(N4CCCCC4)c(C#N)c32)cc1,inactive,
CN(CCO)c1nc(N)c2c(N)nc3c(c2c1C#N)CC(=O)N3C1CCCC1,,13.6% [at 11.6 µM]
